From PubChem BioAssay
KCNQ2 enhance = potentiators of rat KCNQ2 potassium channel; B-score at 10 µM; Potassium voltage-gated channel subfamily KQT member 2 (Rattus norvegicus), O88943; CHO-K1 KCNQ2, FluxOR thallium flux fluorescence; active compounds read high; hit rate 0.54% among 310,000;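 active = fluorescence ratio B-score at least 3 SD of library B-scores, with initial fluorescence B-score within 3 of them, cut at about 5.3 in these data; same plate scores as AID 2156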;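 also: B-score of peak minus minimum over baseline fluorescence ratio after K+ and Tl+ stimulus; positive B-score means potentiation of KCNQ2 with more thallium influx and brighter signal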
KCNQ2 block = rat KCNQ2 potassium channel inhibitors, primary screen, cell-based, CHO-K1, FluxOR thallium flux, B-score; B-score at 10 µM; 20 min; active compounds read low; AID 2156, 2009; hit rate 1.1% among 310,000; Potassium voltage-gated channel subfamily KQT member 2 (Rattus norvegicus), O88943;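 active = fluorescence ratio B-score at most minus 3 library SDs, with starting brightness B-score within 2 library SDs, cut at about -5.5 in these data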
The depositor's hits bear a star; i = inactive; / = no result shown. Sampled rows, rich in hits. Any-hit rate of the full collection: about 1.6%.

SMILES	KCNQ2 enhance	KCNQ2 block
CCOC(=O)c1cc2c(c(CSc3nc4ccccc4c(=O)n3Cc3ccco3)c1)OCOC2	-5.6	-5.6*
COc1nnc(-c2ccc(N3CCCCC3)c(NC(=O)C3CCCCC3)c2)c2ccccc12	-6.2	-6.2*
Cc1ccc2oc(C(=O)N3CCN(c4cccc(C)n4)CC3)c(C)c2c1	-8.1	-8.1*
CCN1CCN(CCNC(=O)c2ccc(CS(=O)c3ccc(Cl)cc3)o2)CC1 (stereo not drawn)	1.2	i
Cc1ccc(N(CC2CO2)S(=O)(=O)c2ccc([N+](=O)[O-])cc2)cc1 (stereo not drawn)	-6.8	-6.8*
CC(NC(=O)NC1CCCCC1)c1ccccc1 (stereo not drawn)	13*	i
O=C(Nc1cc(Cl)ccc1N1CCOCC1)c1cc2ccccc2o1	/	i
COc1ccccc1CNC(=O)CN(C)Cc1ccc(SC)cc1	/	i
CCOc1c(Cl)cc(CNCC(C)C)cc1OC	0.97	i
COc1cccc(C(=O)N2CCCN(C)CC2)c1OC	/	i
CCC1CCCCN1CCCNC(=O)c1ccc2c(c1)c(C)c(C)n2C (stereo not drawn)	0.33	i
O=C(NCc1cccnc1)c1ccc(-c2cc(Cl)ccc2Cl)o1	-6.8	-6.8*
OCCn1nc(-c2ccccc2)cc1-c1ccccc1	0.85	i
O=C(CCCCCN1C(=O)c2cccc3cccc(c23)C1=O)NCCO	0.45	i
CC(C(=O)NC1CCCC1)N(C(=O)c1ccc(-c2ccccc2)[nH]1)c1ccccc1F (stereo not drawn)	-6.5	-6.5*
O=C(NCc1ccccc1Cl)c1cnccn1	1.2	i
CC(C)CC(=O)Nc1ccc2c3c(cccc13)CC2	26*	i
Cc1cccc(C)c1OCc1cc(C(=O)N2CCCCCCC2)no1	-6.5	-6.5*
COc1ccc(CN(C)CC(O)COc2ccc(C(=O)c3ccccc3)cc2)c(OC)c1OC (stereo not drawn)	/	i
Oc1c(Cl)cc(Cl)cc1CNn1cnnc1	/	i
Cc1ccc(NC(=S)N2CCC(NC(=O)c3ccc(C)cc3)CC2)cc1	/	i
O=C(CCCC(=O)OCC(Cl)=C(Cl)Cl)Nc1cccc2ccccc12	/	i
N#CCCN/N=C(/Cc1nc2ccccc2[nH]1)c1cccc(Cl)c1	-6	-6*
O=C(Nc1ccccc1)C1=C[C@H](c2csc3ccccc23)C[C@H](OCc2ccc(CO)cc2)O1	-5.7	-5.7*
Cc1ccc(C(=O)c2ccccc2C(=O)Nc2ccccc2)cc1	1.7	i
SMILES	KCNQ2 enhance	KCNQ2 block
CCOc1ccccc1C(=O)NC(C(=O)OCC(=O)Nc1nnc(-c2ccccc2)o1)C(C)C (stereo not drawn)	/	i
COc1cccc(N2CCN(C(=O)CN(c3cc(C)cc(C)c3)S(=O)(=O)c3c(C)noc3C)CC2)c1	/	i
O=C(N/N=C/c1ccco1)C1CC1c1ccccc1 (stereo not drawn)	20*	i
CCn1cc(C(=O)O)c(=O)c2cc(F)c(N3CCN(S(=O)(=O)c4ccc(NC(=O)OC)cc4)CC3)cc21	1.9	i
COC(=O)c1cn(NC(=O)c2cc(OC)cc(OC)c2)c(=O)c2ccccc12	0.43	i
COc1ccc2nc(-n3c(C)ccc3C)sc2c1	0.47	i
O=C(c1ccc(F)cc1)N(NC(=O)C(O)(c1ccccc1)c1ccccc1)c1ccccc1	/	i
O=C(c1c[nH]c(C(=O)C(Cl)(Cl)Cl)c1)c1ccc(F)cc1F	/	i
O=C(NCC(c1ccc(F)cc1)N1CCOCC1)c1ccco1 (stereo not drawn)	/	i
Oc1ccc2ccccc2c1CNc1ccc(Br)cn1	-6.2	-6.2*
CC(/C=C1\SC(=S)N(NS(=O)(=O)c2ccc(C)cc2)C1=O)=C\c1ccccc1	21*	i
Cc1ccc(C(=O)CSC2=C(C#N)C(c3ccco3)C3=C(CC(C)(C)CC3=O)N2)cc1 (stereo not drawn)	0.27	i
Cc1ccc(NC(=O)c2cccc3cccnc23)cc1	0.5	i
Cc1cccc(/C=N/n2c(C3CCCCC3)n[nH]c2=S)c1	/	i
CC(=O)c1cccc(NC(=O)CCn2c(=S)oc3ccccc32)c1	0.02	i
Cc1ccc(-c2cc(C(=O)NC3=NCCS3)c3cc(Br)ccc3n2)o1	-6.3	-6.3*
COc1ccccc1C1CC(c2cccs2)=NN1C(=O)CCC(=O)O (stereo not drawn)	0.69	i
COCC(C)n1c(SCC(=O)N2CCc3ccccc3C2)nc2ccccc2c1=O (stereo not drawn)	/	i
CC1CCN(S(=O)(=O)c2c[nH]c(=O)[nH]c2=O)CC1	/	i
Cc1noc(C)c1CSCC(=O)NCCN1C(=O)S/C(=C\c2ccccc2F)C1=O	/	i
CC1CCN(c2oc(Cc3cccc4ccccc34)nc2C#N)CC1	-5.9	-5.9*
COc1c(Cl)cc(-c2noc(C)c2C(=O)NCc2ccc3c(c2)OCO3)cc1Cl	14*	i
O=C(Cc1csc(-c2ccccc2)n1)NCc1ccc(F)cc1	/	i
COC(=O)C1CCCN1C(=O)COc1ccc(Cl)cc1Br (stereo not drawn)	15*	i
Cc1cc(CN2CCCC(C(=O)Nc3cccc(-n4cccn4)c3)C2)cc(C)c1O (stereo not drawn)	/	i
SMILES	KCNQ2 enhance	KCNQ2 block
COc1ccc(S(=O)(=O)N2CCC(C(=O)Oc3cccc(C)c3)CC2)cc1OC	0.52	i
COC(=O)c1cc(C(=O)NCc2ccc3c(c2)OCO3)cc([N+](=O)[O-])c1	2.2	i
O=[N+]([O-])CC(=Nc1ccc(F)cc1)N/N=C\c1oc(O)c2ccccc12	/	i
O=C(NCc1ccccc1Cl)c1ccccc1CCc1ccccc1	-5.6	-5.6*
COc1cc(C=C(c2nc3ccccc3s2)c2nc3ccccc3s2)ccc1O	-6	-6*
COc1ccccc1NC(=O)CCNS(=O)(=O)c1ccc2c(c1)CCN2C(C)=O	/	i
CC(=O)c1ccc(OCCCC(=O)NCCc2ccc(C(F)(F)F)cc2)cc1	0.35	i
COc1cccc(C(=O)OCC(=O)c2c[nH]c3ccccc23)c1O	0.25	i
COc1cc(NC(=S)N2CCN(C)CC2)cc(OC)c1	/	i
O=C(CCc1nc2ccccc2[nH]1)Nc1ccccc1F	6.6*	i
C=CCn1c(COc2cc(C)ccc2C(C)C)nnc1SCC(=O)c1c(N)n(C)c(=O)n(C)c1=O	/	i
N#CCC(=O)N/N=C/c1c(-c2ccccc2)n(-c2ccccc2)c2ccccc12	/	i
O=C(NCc1ccccc1)C1CCN(c2nc(-c3ccccc3)nc3c2CCC3)CC1	-5.8	-5.8*
O=C(c1ccco1)N1CCCC(c2nc3c(nnn3Cc3cccc(Cl)c3)c(=O)[nH]2)C1 (stereo not drawn)	0.55	i
COc1cc2c(cc1NC(=O)/C=C/c1ccc([N+](=O)[O-])cc1)oc1ccccc12	5.6*	i
COc1cccc(N2CCN(C(=O)c3cccc(N4C(=O)NC5CC4(C)Oc4c(OC)cccc45)c3)CC2)c1 (stereo not drawn)	1.1	i
COc1cccc(-c2cc(C(=O)NCC3CCCO3)c3cc(C)cc(C)c3n2)c1 (stereo not drawn)	/	i
COc1ccccc1CN(C)C(=O)C(NC(=O)Cc1cccc2ccccc12)C(C)C (stereo not drawn)	/	i
